We go through five compounds from publication PMC11062922 (Nature Chemical Biology, 2023).

Where two headings read alike, the source gives them in different places.

Parameters in all cases: species or system human, MV4-11 + K-562 + COLO205 + SK-N-BE2 + OVCAR-8
Assay [1] relates to CSNK1A1. To be noted: read-out: apparent Kd, n = 1.
Assay [2] concerns CSNK1D. Particulars: read-out: apparent Kd, n = 1.
Assay [3] concerns CSNK1E. To be noted: read-out: apparent Kd, n = 1.
Assay [4] concerns MAPK10. To be noted: read-out: apparent Kd; compound concentrations: 100 nM and 1000 nM (sheet 'Samples'), CATDS: 9.5737343662475993E-2; n = 1.
For assay [5], the system named is MAPK14. Particulars: read-out: apparent Kd, n = 1.
Assay [6] relates to MAPK9. Particulars: read-out: apparent Kd, n = 1.
For assay [7], the system named is MAPKAPK2. To be noted: read-out: apparent Kd; compound concentrations: 100 nM and 1000 nM (sheet 'Samples'), CATDS: 0.108564299414966; n = 1.
Assay [8] deals with NLK. To be noted: read-out: apparent Kd, n = 1.
Assay [9] deals with PIP4K2C. Particulars: read-out: apparent Kd; compound concentrations: 100 nM and 1000 nM (sheet 'Samples'), CATDS: 7.4110853975201799E-2; n = 1.
Assay [10] deals with FLT3. To be noted: read-out: apparent Kd, compound concentrations: 100 nM and 1000 nM (sheet 'Samples'), n = 1.
The test system of assay [11] is MAP2K1. To be noted: read-out: apparent Kd; compound concentrations: 100 nM and 1000 nM (sheet 'Samples'), CATDS: 0.12402883868582899; n = 1.
Assay [12] has as its system MAP3K12. Particulars: read-out: apparent Kd; compound concentrations: 100 nM and 1000 nM (sheet 'Samples'), CATDS: 0.14214405219183901; n = 1.
The subject of assay [13] is PIK3C2A. Particulars: read-out: apparent Kd; compound concentrations: 100 nM and 1000 nM (sheet 'Samples'), CATDS: 0.1177028048525; n = 1.
Assay [14] concerns PLK1. To be noted: read-out: apparent Kd, compound concentrations: 100 nM and 1000 nM (sheet 'Samples'), n = 1.
Assay [15] deals with MAPK11. To be noted: read-out: apparent Kd; compound concentrations:100 nM and 1000 nM (sheet 'Samples'); n = 1.
The test system of assay [16] is PKN3. Particulars: read-out: apparent Kd; compound concentrations:100 nM and 1000 nM (sheet 'Samples'); n = 1.
Assay [17] concerns COX5A. To be noted: read-out: apparent Kd; compound concentrations: 100 nM and 1000 nM (sheet 'Samples'), CATDS: 0.15625736744525701; n = 1.
Assay [18] concerns DDR1. Particulars: read-out: apparent Kd; compound concentrations: 100 nM and 1000 nM (sheet 'Samples'), CATDS: 0.25244983438360302; n = 1.
Assay [19] relates to DDR2. Particulars: read-out: apparent Kd; compound concentrations: 100 nM and 1000 nM (sheet 'Samples'), CATDS: 0.115124869581512; n = 1.
The subject of assay [20] is NNT. To be noted: read-out: apparent Kd; compound concentrations: 100 nM and 1000 nM (sheet 'Samples'), CATDS: 0.115819369976432; n = 1.
In assay [21] the test system is PDXK. Particulars: read-out: apparent Kd; compound concentrations: 100 nM and 1000 nM (sheet 'Samples'), CATDS: 0.115099137531036; n = 1.
Assay [22] has as its system RET. To be noted: read-out: apparent Kd; compound concentrations: 100 nM and 1000 nM (sheet 'Samples'), CATDS: 0.12937404694589899; n = 1.
Assay [23] deals with ZAK. Particulars: read-out: apparent Kd; compound concentrations: 100 nM and 1000 nM (sheet 'Samples'), CATDS: 8.61130704510496E-2; n = 1.
Assay [24] has as its system CLK1. Particulars: read-out: apparent Kd; compound concentrations: 100 nM and 1000 nM (sheet 'Samples'), CATDS: 8.2490921109223694E-2; n = 1.
For assay [25], the system named is CLK4. Particulars: read-out: apparent Kd; compound concentrations: 100 nM and 1000 nM (sheet 'Samples'), CATDS: 9.1933960168397902E-2; n = 1.
In assay [26] the test system is FER. To be noted: read-out: apparent Kd; compound concentrations: 100 nM and 1000 nM (sheet 'Samples'), CATDS: 0.191525182518377; n = 1.
Assay [27] deals with FES. To be noted: read-out: apparent Kd; compound concentrations: 100 nM and 1000 nM (sheet 'Samples'), CATDS: 0.141762780842772; n = 1.
Assay [28] deals with IGF1R. To be noted: read-out: apparent Kd; compound concentrations: 100 nM and 1000 nM (sheet 'Samples'), CATDS: 0.28711469302714299; n = 1.
In assay [29] the test system is INSR. Particulars: read-out: apparent Kd; compound concentrations: 100 nM and 1000 nM (sheet 'Samples'), CATDS: 0.56670438264140999; n = 1.
Assay [30] has as its system PTK2. Particulars: read-out: apparent Kd; compound concentrations: 100 nM and 1000 nM (sheet 'Samples'), CATDS: 8.5472412677607995E-2; n = 1.
Setting [31] is: compound concentrations:100 nM and 1000 nM (sheet 'Samples').

`CN1CCC(n2cnc(-c3ccc(F)cc3)c2-c2ccnc(NC3CCNCC3)n2)CC1` [SB-229482]: the potency estimated from few doses was 1760 nM in assay [1] (compound concentrations: 100 nM and 1000 nM (sheet 'Samples'), CATDS: 7.6615483507767895E-2); 127 nM in [2] (compound concentrations: 100 nM and 1000 nM (sheet 'Samples'), CATDS: 0.231386526780439); 159 nM in [3] (compound concentrations: 100 nM and 1000 nM (sheet 'Samples'), CATDS: 0.20184204641009601); 810 nM in assay [4]; 121 nM in assay [5] (compound concentrations: 100 nM and 1000 nM (sheet 'Samples'), CATDS: 0.239197237832417); 682 nM in [6] (compound concentrations: 100 nM and 1000 nM (sheet 'Samples'), CATDS: 0.10171878103733301). The potency estimated from few doses in assay [7] was 573 nM; in assay [8] (compound concentrations: 100 nM and 1000 nM (sheet 'Samples'), CATDS: 8.6878607565958693E-2), 1100 nM; in [9], 2040 nM.
`CC(C)(C)n1cnc2c(N)ncnc21` [SKF-97359]: the potency estimated from few doses in assay [1] (compound concentrations: 100 nM and 1000 nM (sheet 'Samples'), CATDS: 0.118789019342549) is 1870 nM; in assay [2] (compound concentrations: 100 nM and 1000 nM (sheet 'Samples'), CATDS: 0.12511674231417799) it was 1680 nM; in [3] (compound concentrations: 100 nM and 1000 nM (sheet 'Samples'), CATDS: 0.10783492256042899), 2330 nM; in assay [10] (CATDS: 0.137141810176551), 1410 nM; in [11] it was 1710 nM; in assay [12] it was 1320 nM. For the same compound, the results for the potency estimated from few doses in [13] and in [14] (CATDS: 0.134584248305568) were 1910 nM and 1460 nM, respectively.
Turning to `Fc1ccc(-c2ncn(C3CCNCC3)c2-c2ccnc(Oc3ccccc3)n2)cc1` [SB-239272], the potency estimated from few doses was 1380 nM in assay [1] (setting [31]); 88.7 nM in assay [2] (setting [31]); 191 nM in assay [3] (setting [31]); 45.4 nM in [15]; 12.5 nM in [5] (setting [31]); 1110 nM in assay [6] (setting [31]). Moreover, the potency estimated from few doses in assay [8] (setting [31]) is 1500 nM; in [16], 2090 nM.
With `COC(=O)Nc1nc2cc(Oc3ccc(NC(=O)Nc4cccc(Br)c4)cc3)ccc2[nH]1.Cl` [GW694234A], the potency estimated from few doses in assay [17] was 463 nM; in assay [18], 217 nM; in assay [19] it was 865 nM; in assay [10] (CATDS: 0.12065000979252), 777 nM; in assay [20], 853 nM; in assay [21] it was 865 nM. In addition, the potency estimated from few doses in assay [22] is 668 nM; in assay [23], 2040 nM.
For `COc1cc2c(cc1Nc1nc(Nc3ccsc3C(N)=O)c3cc[nH]c3n1)N(C(=O)CN(C)C)CCC2` [GSK2110236A], the potency estimated from few doses in assay [24] is 1090 nM; in [25] it was 641 nM; in assay [26], 44.5 nM; in assay [27] it was 115 nM; in assay [28], 16.3 nM; in assay [29], 4.73 nM. Moreover, the potency estimated from few doses was 940 nM in assay [14] (CATDS: 8.4906950641747497E-2) and 909 nM in assay [30].
